Data published in PubChem BioAssay.
Calls of active or inactive are those of the source.

What was measured:
[1] = binders of probe aFSTL3 on microarray, primary screen, stem cell growth factor project, biochemical, small-molecule microarray, fluorescence 635/667 (AID 1064); settings: higher = more signal;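 also: measures binding of the biotinylated anti-FSTL3 antibody to printed compounds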
[2] = binders from COS7 lysate, DM2A8 probe, primary screen, torsin A project, cell lysate, small-molecule microarray, fluorescence 635/667 (AID 1065); settings: higher = more signal, COS7 lysate expressing mutant human TOR1A
[3] = binders of probe aFGF2 on microarray, primary screen, stem cell growth factor project, biochemical, small-molecule microarray, fluorescence 635/667 (AID 1067); settings: higher = more signal;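 also: measures binding of biotinylated aFGF2 protein to printed compounds on slides; z-score merges feature fluorescence and signal-to-noise across triplicate slides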
[4] = binders of probe aFGF10 on microarray, primary screen, stem cell growth factor project, biochemical, small-molecule microarray, fluorescence 635/667 (AID 1071); settings: higher = more signal;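 also: score merges 667 nm spot intensity and signal to noise from triplicate slides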
[5] = target: Neurogenic locus notch homolog protein 2 (Homo sapiens) (UniProt Q04721); test: Notch2 binders on small-molecule microarrays, primary screen, biochemical, small-molecule microarray, 635 nm fluorescence, stem cell growth factors (AID 1073); settings: Notch2 binding, higher = more signal
[6] = target: Pro-neuregulin-1, membrane-bound isoform (Homo sapiens) (UniProt Q02297); test: NRG1 binders on small-molecule microarrays, primary screen, psychiatric disease protein project, biochemical, small-molecule microarray, fluorescence 635/667 (AID 1075); settings: NRG1 binding, 635 nm fluorescence, higher = more signal;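 also: score combines 667 nm spot fluorescence with signal to noise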
[7] = tested on: Neuregulin-1 EGF-like domain; test: binders of neuregulin-1 EGF-like domain, primary screen, biochemical, small-molecule microarray, 635 nm fluorescence (AID 1081); settings: small-molecule microarray binding, higher = more signal;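 also: binding of the protein to compounds printed on small-molecule microarray slides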
[8] = FRG1 promoter luciferase signal modulators, primary screen, FRG1 inhibition for FSHD, cell-based, C2C12 myotubes, firefly/Renilla luciferase, luminescence (AID 1084); settings: higher = more signal, called active from +8 up or from −8 down
[9] = binders of probe aFST on microarray, primary screen, stem cell growth factor project, biochemical, small-molecule microarray, fluorescence 635/667 (AID 1086); settings: higher = more signal;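 also: score merges 667 nm fluorescence with signal-to-noise of each printed compound spot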
[10] = binders of probe aHhip on microarray, primary screen, stem cell growth factor project, biochemical, small-molecule microarray, fluorescence 635/667 (AID 1087); settings: higher = more signal;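 also: score merges spot fluorescence at 667nm with spot signal to noise ratio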

Chain of Neurogenic locus notch homolog protein 2 (Homo sapiens) (Q04721 whole entry, looked up, canonical isoform): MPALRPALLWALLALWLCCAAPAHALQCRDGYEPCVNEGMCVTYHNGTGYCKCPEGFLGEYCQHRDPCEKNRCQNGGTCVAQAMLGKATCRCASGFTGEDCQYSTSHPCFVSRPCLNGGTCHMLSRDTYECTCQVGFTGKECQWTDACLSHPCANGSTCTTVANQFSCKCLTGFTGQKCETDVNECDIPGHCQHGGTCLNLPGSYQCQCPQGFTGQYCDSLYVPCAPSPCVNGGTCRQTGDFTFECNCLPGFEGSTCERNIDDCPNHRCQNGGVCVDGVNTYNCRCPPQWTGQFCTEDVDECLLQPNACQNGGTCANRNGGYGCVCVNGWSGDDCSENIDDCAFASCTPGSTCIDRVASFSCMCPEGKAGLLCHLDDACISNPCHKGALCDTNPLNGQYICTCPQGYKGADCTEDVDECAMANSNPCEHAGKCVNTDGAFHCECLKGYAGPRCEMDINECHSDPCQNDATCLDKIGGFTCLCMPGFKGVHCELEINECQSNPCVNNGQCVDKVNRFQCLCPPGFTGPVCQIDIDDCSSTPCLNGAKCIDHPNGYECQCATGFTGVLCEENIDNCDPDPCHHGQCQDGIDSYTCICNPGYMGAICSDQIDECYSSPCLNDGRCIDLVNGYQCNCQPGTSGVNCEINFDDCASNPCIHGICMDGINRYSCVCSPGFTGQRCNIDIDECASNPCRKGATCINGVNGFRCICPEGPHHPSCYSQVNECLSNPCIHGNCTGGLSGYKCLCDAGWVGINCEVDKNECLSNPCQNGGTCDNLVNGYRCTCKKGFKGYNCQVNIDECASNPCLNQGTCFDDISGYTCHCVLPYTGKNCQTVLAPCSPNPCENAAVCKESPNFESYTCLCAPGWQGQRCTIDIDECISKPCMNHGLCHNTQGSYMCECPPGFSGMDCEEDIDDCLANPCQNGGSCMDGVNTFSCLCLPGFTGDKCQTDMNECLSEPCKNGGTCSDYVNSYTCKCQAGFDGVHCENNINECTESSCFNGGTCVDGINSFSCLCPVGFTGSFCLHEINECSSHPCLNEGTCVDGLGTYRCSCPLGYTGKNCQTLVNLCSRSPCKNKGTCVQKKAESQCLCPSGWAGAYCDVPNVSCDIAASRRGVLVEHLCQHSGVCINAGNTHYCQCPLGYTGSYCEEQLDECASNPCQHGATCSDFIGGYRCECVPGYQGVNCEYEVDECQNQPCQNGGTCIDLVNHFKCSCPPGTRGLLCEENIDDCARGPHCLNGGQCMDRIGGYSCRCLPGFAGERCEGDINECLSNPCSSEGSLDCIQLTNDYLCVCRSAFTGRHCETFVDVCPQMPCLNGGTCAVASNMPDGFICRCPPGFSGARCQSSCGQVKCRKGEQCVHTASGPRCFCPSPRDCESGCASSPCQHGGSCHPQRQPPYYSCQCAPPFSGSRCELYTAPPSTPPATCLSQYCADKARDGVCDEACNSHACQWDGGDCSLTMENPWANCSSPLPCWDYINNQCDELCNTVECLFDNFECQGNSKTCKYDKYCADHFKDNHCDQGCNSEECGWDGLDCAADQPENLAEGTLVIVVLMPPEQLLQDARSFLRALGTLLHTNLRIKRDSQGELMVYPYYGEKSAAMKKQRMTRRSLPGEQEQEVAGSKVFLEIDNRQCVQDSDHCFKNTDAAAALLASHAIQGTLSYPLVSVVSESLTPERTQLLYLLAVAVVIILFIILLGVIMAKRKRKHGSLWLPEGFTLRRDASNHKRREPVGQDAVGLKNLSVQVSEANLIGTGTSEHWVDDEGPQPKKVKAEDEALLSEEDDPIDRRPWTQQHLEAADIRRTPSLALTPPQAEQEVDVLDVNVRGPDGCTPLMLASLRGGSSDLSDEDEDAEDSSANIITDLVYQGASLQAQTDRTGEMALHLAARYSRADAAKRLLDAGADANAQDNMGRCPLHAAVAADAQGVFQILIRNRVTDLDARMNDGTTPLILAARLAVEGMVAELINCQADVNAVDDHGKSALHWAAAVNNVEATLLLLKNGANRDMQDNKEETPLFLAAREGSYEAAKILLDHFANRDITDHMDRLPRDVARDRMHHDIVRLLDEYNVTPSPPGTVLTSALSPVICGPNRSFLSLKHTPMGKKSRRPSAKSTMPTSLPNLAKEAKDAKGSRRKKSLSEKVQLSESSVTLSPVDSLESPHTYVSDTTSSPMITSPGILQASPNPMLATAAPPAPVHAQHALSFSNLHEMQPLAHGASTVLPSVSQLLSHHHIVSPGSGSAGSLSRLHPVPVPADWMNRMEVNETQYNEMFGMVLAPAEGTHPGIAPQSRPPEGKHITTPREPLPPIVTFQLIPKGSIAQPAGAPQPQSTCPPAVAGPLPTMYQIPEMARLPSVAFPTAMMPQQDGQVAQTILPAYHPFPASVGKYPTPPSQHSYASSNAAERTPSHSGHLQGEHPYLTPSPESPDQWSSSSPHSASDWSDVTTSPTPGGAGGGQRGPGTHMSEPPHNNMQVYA
Chain of Pro-neuregulin-1, membrane-bound isoform (Homo sapiens) (Q02297 whole entry, looked up, the tested form may be a part, canonical isoform): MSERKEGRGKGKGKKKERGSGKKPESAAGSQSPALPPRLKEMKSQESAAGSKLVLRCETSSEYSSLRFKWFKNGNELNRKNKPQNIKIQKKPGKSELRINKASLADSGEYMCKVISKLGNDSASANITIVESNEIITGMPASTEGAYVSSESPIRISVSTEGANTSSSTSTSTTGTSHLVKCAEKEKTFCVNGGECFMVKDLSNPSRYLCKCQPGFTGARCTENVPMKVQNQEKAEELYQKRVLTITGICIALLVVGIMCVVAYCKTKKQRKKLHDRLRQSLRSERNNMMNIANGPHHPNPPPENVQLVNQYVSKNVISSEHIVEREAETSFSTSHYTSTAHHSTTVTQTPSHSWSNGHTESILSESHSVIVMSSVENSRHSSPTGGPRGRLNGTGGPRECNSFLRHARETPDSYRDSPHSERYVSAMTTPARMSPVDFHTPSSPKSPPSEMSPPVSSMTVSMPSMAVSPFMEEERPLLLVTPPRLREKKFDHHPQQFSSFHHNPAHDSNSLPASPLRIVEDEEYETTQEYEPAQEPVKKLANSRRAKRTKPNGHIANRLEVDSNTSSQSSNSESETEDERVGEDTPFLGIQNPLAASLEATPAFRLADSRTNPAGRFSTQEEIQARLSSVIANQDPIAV

Row | SMILES | composite z-score [1] | composite z-score [2] | composite z-score [3] | composite z-score [4] | composite z-score [5] | composite z-score [6] | composite z-score [7] | z-score [8] | composite z-score [9] | composite z-score [10]
1 | O=C1c2ccccc2[C@](Cc2ccccc2I)(C(=O)NCCN2CCOCC2)[C@H](c2ccc(CO)cc2)N1Cc1ccccc1 | -0.0634 | 0.783 | -0.0356 | 0.699 | 1.33 | 1.1 | 1.33 | -3.84 (inactive) | 0.983 | 0.519
2 | C=C(/C=C/CNS(=O)(=O)c1ccc(C)cc1)[C@H](O)[C@H]1CCCN1S(=O)(=O)c1ccccc1[N+](=O)[O-] | -0.402 | 0.578 | -0.0817 | 0.395 | 0.324 | 0.211 | 0.0706 | -4.12 (inactive) | 0.279 | 0.0373
3 | COc1ccc([Si](C)(C)[C@H]2[C@H](CCn3cc([C@H](O)c4ccccc4)nn3)O[C@@]3(C(=O)N(Cc4cccc(N5C(=O)c6cccc7cccc5c67)c4)c4ccccc43)[C@@H]2C)cc1 | 0.582 | -0.17 | -0.158 | -1.11 | -1.65 | 0.84 | 0.251 | -0.704 (inactive) | -0.295 | -0.0994
4 | NC(N)=NCc1cn(CCc2c[nH]c3ccccc23)nn1 | -0.711 | 0.348 | -0.121 | 0.536 | 0.348 | 0.499 | 0.992 | 0.512 (inactive) | 0.225 | 0.132
5 | CN1C(=O)C2C=CC(C(O)Cc3ccccc3)N(N(c3ccccc3)c3ccccc3)C2C1=O (stereo not given) | 0.135 | 0.147 | 0.0295 | 0.837 | 0.602 | 0.503 | 1.11 | 0.357 (inactive) | 0.654 | 0.107
6 | C=CC[C@@]1(C(=O)N2CCCCC2)N=C(c2ccc(OCCCO)cc2)O[C@@H]1c1ccccc1 | 1 | 0.651 | 0.0336 | 0.307 | 0.201 | 1.56 | 1.19 | -1.21 (inactive) | 0.688 | 0.595
7 | [N-]=[N+]=Nc1ccccc1[C@H]1OC(c2ccc(OCCCO)cc2)=N[C@@]1(CCS(=O)(=O)c1ccccc1)C(=O)N1CCCCC1 | 1.26 | 0.526 | 0.0056 | 0.699 | 1.43 | 1.46 | 1.2 | 1.8 (inactive) | 1.24 | -0.201
8 | CN(C)CCCNC(=O)[C@@H]1c2ccccc2C(=O)N(CC23CC4CC(CC(C4)C2)C3)[C@H]1c1ccc(CO)cc1 | -0.782 | 1.13 | 0.0878 | 0.837 | 1.28 | 1.15 | 1.39 | -1.92 (inactive) | 0.445 | -0.128
9 | CC(C)CNC(=O)[C@@H]1c2ccccc2C(=O)N(Cc2cc(F)cc(C(F)(F)F)c2)[C@H]1c1ccc(CO)cc1 | 0.366 | -0.23 | 0.0079 | 0.207 | 0.561 | 0.38 | 1.23 | -1.78 (inactive) | 0.0604 | -0.0237
10 | CO[C@H]1O[C@H](CO)[C@@H](OC(=O)Nc2ccccc2-c2ccccc2)[C@H](OC(=O)Nc2ccc3c(c2)OCO3)[C@@H]1OC(=O)Nc1ccc2c(c1)OCO2 | 0.0632 | 0.291 | 0.0826 | 0.733 | 1.44 | 1.62 | 1.4 | 5.64 (inactive) | 1.2 | 0.141
11 | COc1cc(CO)cc(I)c1O[C@H]1C=C(C(=O)NCCO)C[C@@H](N(CC2CCCCC2)C(=O)c2ccc(C(F)(F)F)cc2)[C@@H]1O | -0.356 | 0.0668 | -0.101 | 0.268 | 0.546 | 0.115 | 1.02 | -1.85 (inactive) | 0.0701 | 0.12
12 | CC(C)c1ccc(NN2C(C(O)c3ccco3)C=CC3C(=O)N(c4ccccc4)C(=O)C32)cc1 (stereo not given) | 0.447 | 0.334 | 0.106 | 0.677 | 1.71 | 1.46 | 1.2 | -1.22 (inactive) | 1.34 | -0.0606
13 | CC(C)C(CO)N1C(=O)[C@]2(C)C3C(=O)OCCC/C=C\[C@H]3OC23C=CCN(c2ccc(Cl)cc2)C(=O)[C@@H]13 (stereo not given in full) | 0.0972 | -0.481 | -0.101 | -0.17 | -0.689 | 0.344 | 1.11 | 0.0186 (inactive) | 0.0043 | -0.0994
14 | COc1c(C)cc(-c2cc3c(c(Cc4ccccc4)n2)[Si](C(C)C)(C(C)C)OC3)cc1C | -0.148 | 0.0413 | -0.0448 | -0.108 | 0.64 | -0.0762 | -0.588 | 0.184 (inactive) | 0.335 | -0.0994
15 | C=C(COC)/C(=C/C[C@@H](OC(=O)c1ccncc1)c1ccc(OCCO)cc1)c1cnc2ccccc2c1 | -0.0384 | 0.651 | 0.124 | 1.15 | 1.74 | -0.578 | 1.2 | -1.73 (inactive) | 0.28 | -0.0994
16 | COc1ccc([Si](C)(C)[C@H]2[C@H](CCn3cc([C@H](O)c4ccccc4)nn3)O[C@@]3(C(=O)N(Cc4ccc(N5CCOC5=O)cc4)c4ccccc43)[C@@H]2C)cc1 | 0.365 | -0.437 | -0.204 | -0.111 | -1.11 | 0.276 | -0.426 | -1.58 (inactive) | -0.757 | -0.236

Row | SMILES | composite z-score [1] | composite z-score [2] | composite z-score [3] | composite z-score [4] | composite z-score [5] | composite z-score [6] | composite z-score [7] | z-score [8] | composite z-score [9] | composite z-score [10]
17 | COCCOC(=O)N1C(=O)[C@@]2(c3ccccc31)[C@H](C(=O)N1CCN(c3ncccn3)CC1)[C@H]1C(=O)O[C@H](c3ccccc3)[C@H](c3ccccc3)N1[C@@H]2c1ccc(OCCO)cc1 | 0.213 | 0.295 | 0.0043 | 1.13 | 1.29 | 1.2 | 1.28 | 0.795 (inactive) | 0.593 | 0.388
18 | O=C1C[C@]2(c3ccc([N+](=O)[O-])cc3)C(=O)N(Cc3ccccc3)c3cc(CO)ccc3[C@H]2N1CC12CC3CC(CC(C3)C1)C2 | 0.0993 | -0.728 | 0.0018 | -0.817 | -0.746 | -0.468 | -0.851 | -0.0424 (inactive) | 0.0779 | -0.369
19 | CCN(CC)c1ccc(N2CC=CC34O[C@@H]5/C=C\CCC(C)OC(=O)C5[C@H]3C(=O)N(CCO)[C@@H]4C2=O)cc1 (stereo not given in full) | 0.478 | -0.476 | -0.103 | -0.57 | -0.331 | 1.57 | 1.15 | 1.16 (inactive) | -1.17 | -0.134
20 | CN(C)CCCNC(=O)[C@@H]1c2ccccc2C(=O)N(Cc2ccc(OC(F)(F)F)cc2)[C@H]1c1ccc(CO)cc1 | -0.212 | -0.103 | -0.113 | -0.133 | -0.0854 | 1.22 | 1.15 | -1.22 (inactive) | 0.18 | 0.287
21 | CC1CC/C=C\[C@H]2OC34C=CCN(C(C)C)C(=O)[C@H]3N(CCCCCO)C(=O)[C@@H]4C2C(=O)O1 (stereo not given in full) | 0.4 | -1.06 | -0.0996 | -0.47 | -0.704 | -0.187 | 0.0093 | 0.371 (inactive) | -0.386 | -0.191
22 | CCOC(=O)C[C@H]1[C@H](OC(=O)c2ccc(C(=O)c3ccccc3)cc2)[C@@H](NC(=O)c2ccc3ccccc3c2)c2cc(OCCCO)ccc2N1C(=O)c1ccccc1 | -0.476 | 0.443 | -0.0943 | 0.757 | 1.48 | 1.01 | 1.07 | 0.0732 (inactive) | 0.355 | -0.0672
23 | COCCOC(=O)N1C(=O)[C@@]2(c3cc(C#CC4=CCCCC4)ccc31)[C@H](C(=O)N1CCN(c3ncccn3)CC1)[C@H]1C(=O)O[C@H](c3ccccc3)[C@H](c3ccccc3)N1[C@@H]2c1ccc(O)cc1 | -0.0505 | 0.181 | 0.0467 | 0.669 | 1.33 | 0.79 | 1.24 | 0.378 (inactive) | 0.442 | 0.208
24 | C=CCN1C(=O)[C@@]2(O[C@@H](CCO)[C@H]([Si](C)(C)c3ccc(OC)cc3)[C@H]2C)c2cc(N3C(=O)c4ccccc4Oc4ccccc43)ccc21 | -0.033 | 0.0892 | -0.0491 | 0.907 | 0.166 | 0.402 | 0.882 | -1.94 (inactive) | -0.204 | -0.261
25 | CCCN1C(=O)[C@]2(Cc3ccccc3)N=C(c3ccc(OCCCO)cc3)O[C@@H]2c2ccccc21 | 0.224 | 1.12 | -0.0226 | 0.347 | 0.415 | 0.305 | 1.3 | -0.355 (inactive) | 0.195 | -0.198
26 | COc1cc2c(cc1OC)CN(C(=O)[C@@H]1[C@H]3C(=O)O[C@H](c4ccccc4)[C@H](c4ccccc4)N3[C@H](c3ccccc3OCCO)[C@@]13C(=O)Nc1ccc(C#CC4(O)CCCCCC4)cc13)CC2 | -0.0079 | 0.955 | -0.0573 | 0.201 | 0.463 | 0.935 | 1.2 | -0.066 (inactive) | -0.0613 | -0.123
27 | COc1cc2c(cc1OC)CN(C(=O)[C@H]1[C@@H]3C(=O)O[C@@H](c4ccccc4)[C@@H](c4ccccc4)N3[C@@H](c3ccc(OCCO)cc3)[C@]13C(=O)Nc1ccc(C#CCCO)cc13)CC2 | -0.0463 | 0.853 | 0.0746 | 0.844 | 1.43 | 1.39 | 0.874 | -0.0164 (inactive) | 0.707 | 0.305
28 | CC(C)CCC[C@@H](C)[C@H]1CC[C@@]2(C)C3=C(CC[C@]12C)[C@@]1(C)CC[C@H](OC(=O)c2ccc(Br)cc2)C(C)(C)C1CC3 (stereo not given in full) | -0.571 | 0.193 | -0.128 | 0.541 | 0.5 | 0.0933 | 0.439 | -0.879 (inactive) | 0.0941 | -0.126
29 | CC(=O)n1cc(C(O)C2C=CC3C(=O)N(c4ccccc4)C(=O)C3N2Nc2ccccc2)c2ccccc21 (stereo not given) | 1.87 | 0.489 | 0.447 | 0.893 | 1.52 | 0.837 | 1.11 | 0.621 (inactive) | 1.1 | -0.0702
30 | [N-]=[N+]=NCc1ccccc1C[C@@]1(C(=O)N2CCCCC2)N=C(c2ccc(OCCCO)cc2)O[C@@H]1c1ccccc1N=[N+]=[N-] | 0.167 | 0.101 | -0.204 | 0.229 | 1.49 | 1.38 | 1.05 | -3 (inactive) | 0.227 | 0.0505
31 | CN(C)CCCNC(=O)[C@@]1(c2ccc([N+](=O)[O-])cc2)CC(=O)N(CC23CC4CC(CC(C4)C2)C3)[C@@H]1c1ccc(CO)cc1 | 1.47 | 1.15 | 0.301 | 0.143 | 0.904 | 1.38 | 1.35 | -2.36 (inactive) | 1.92 | 0.635
32 | CN(C)CCCNC(=O)[C@@]1(C)c2ccccc2C(=O)N(Cc2cc(C(F)(F)F)cc(C(F)(F)F)c2)[C@H]1c1ccc(CO)cc1 | -0.303 | -0.401 | -0.141 | -0.404 | -0.463 | -0.012 | 0.538 | 0.123 (inactive) | -0.353 | 0.192
